# From PubChem
# WRN inhibitor: blocks human WRN helicase. Q14191. WRN helicase unwinding, fluorescent forked duplex, kinetic. Potency, µM (titrated, usually from 114 µM), without a hit: at the top dose activity change, negative = inhibition, actives largely listed as inhibitors. hit rate 0.46% among 360,000. AID 651768; also: % is scaled to controls: 0 for no effect and ±100 for the full control effect; nearly all actives have a fitted effect of over 55% in size
#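 WRN at 20 nM final was preincubated with compound for 15 min at room temperature; reaction started with 100 nM forked duplex oligonucleotide carrying fluorophore and quencher plus 2 mM ATP (final). Unwinding followed kinetically by red fluorescence (ex 525/em 598 nm).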
# POLH inh: DNA polymerase eta (human) inhibition | Q9Y253 | Potency, µM (doses to about 114 µM), for the others: top-dose activity change, negative = inhibition, most hits filed as inhibitors | AID 588591 | recombinant Pol eta, fluorescent DNA replication assay | hit rate 1.2% among 390,000; also: % is scaled to controls: 0 for no effect and ±100 for the full control effect
#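 Fluorescent replication assay: 50 nM final substrate added after a 15 min room-temperature compound preincubation with 10 nM enzyme. Signal taken at 0 min and again at 10 min.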
# POLI inh: inhibitors of human DNA polymerase iota; AID 588590; Pol iota fluorescent replication assay, 10 min; hit rate 1% among 390,000; Potency, µM (doses to about 115 µM), for the others: top-dose activity, negative = inhibition, most hits filed as inhibitors
#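 Pol iota at 10 nM preincubated 15 min with compounds at room temperature; reaction started with fluorescent substrate, 50 nM final. Fluorescence read kinetically at 0 and 10 min; buffer-only wells as negative control.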
# POLB inh: blocks human DNA polymerase beta activity; AID 485314; Pol beta primer extension/strand displacement, fluorescence kinetic; Potency, µM (top dose mostly 114 µM), without a hit: at the highest dose activity change, negative = inhibition, most hits filed as inhibitors; hit rate 1.3% among 340,000; P06746; also: % is scaled to controls: 0 for no effect and ±100 for the full control effect
#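 Enzyme-only controls used 10 nM Pol beta; buffer lacking enzyme served as negative control. Compound preincubated 15 min, then 50 nM substrate added; 0 and 10 min reads at room temperature.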
# POLK inh: DNA polymerase kappa (human) inhibition. Potency, µM (top dose mostly 107 µM), for the others: top-dose activity, negative = inhibition, hits mostly inhibitors. purified Pol kappa, fluorescent DNA synthesis assay, 10 min. hit rate 0.53% among 400,000; also: % is scaled to controls: 0 for no effect and ±100 for the full control effect
#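 Kinetic fluorescence readout at 0 and 10 min followed reaction start with substrate at 50 nM final. Beforehand, enzyme (10 nM Pol kappa) stood 15 min with compound at room temperature; buffer-only wells were negative controls.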
# FEN1 inh: blocks human flap endonuclease 1. P39748. Recombinant FEN1 flap cleavage, fluorescence, 15 min. Potency, µM (doses to about 114 µM), for the others: at the top dose activity change, negative = inhibition, hits mostly inhibitors. hit rate 0.35% among 390,000; also: % is scaled to controls: 0 for no effect and ±100 for the full control effect; nearly all actives have a fitted effect of over 65% in size
#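 In this screen, 50 nM flap DNA substrate was added to 10 nM FEN1 pretreated with compound for 15 min at room temperature; cleavage was followed with reads at 0 and 15 min, and Hill fitting gave concentration–response parameters.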
# * marks the source's active call; other numbers are inactive results; ? = inconclusive; / = no result given; [ ] = another dose, or the depositor's remark. An excerpt weighted towards active compounds, which were near 2.4% of everything screened. Calls follow the shape of the dose curve; as a rule, active = well fitted curve in the direction sought with a large enough effect; inconclusive = small, poorly fitted or top-dose-only effect, or another doubt; inactive = no such curve, though single readings can be large; an effect the other way counts as inactive or inconclusive. Potency is read from the fitted curve at half-maximal effect.
SMILES,WRN inhibitor,POLH inh,POLI inh,POLB inh,POLK inh,FEN1 inh
CC(C)CC(=O)Nc1nc2nc(-c3ccccc3)cc(=O)n2[nH]1,/,-12%,20%,-2%,-23%,-1%
CC[C@H](C)/C=C(C)/C=C/C(=O)Cc1cc(O)c(C)c(O)c1C=O,-6%[11.6 µM],50µM*,?,?,-40%,-23%
c1ccc(-c2noc(-c3ccc4ccccc4c3)n2)nc1,-2%,6%,12%,22%,-13%,-3%
COc1ccccc1NC(=O)CCSCCC(=O)Nc1ccccc1OC,-13%,?,-12%,56µM*,-23%,-9%
CCN(C(=O)Cn1nnc2sc3c(c2c1=O)CCC(C(C)(C)C)C3)c1cccc(C)c1 (stereo not given),/,/,29%,-3%,1%,9%
CC1=NOC(=O)/C1=C/c1ccc(O)cc1,?,-16%,?,-28%,-2%,8%
O=C(O)c1ccc(-c2nc(-c3ccccc3)c(-c3ccccc3)[nH]2)cc1,40µM*,-17%,73%,39%,0%,12%
COc1ccc(/C=N\NC(=O)COc2ccc(Cl)cc2Cl)c(C(=O)O)c1OC,-5%,-25%,149%,2%,-4%,3%
CCOC(=O)C1Nc2ccccc2C2C(O)C(O)CC12 (stereo not given),-6%,10%,25µM*,/,-31%,-25%
O=C(c1ccccc1)c1ccccc1N1C(=O)C=CC1=O,13µM*,-10%,109%,3%,-15%,-10%
Cc1ccc(Cn2c(SCC(=O)NCc3ccco3)nc3ccsc3c2=O)cc1,-3%,6%,100µM*,-21%,-24%,-4%
CCN(CC)c1ccc(C(=O)c2ccccc2C(=O)O)c(O)c1,-9%,-14%,-8%,9%,-3%,-8%
O=C(COc1ccccc1-c1ccccc1)N/N=C/c1cccc2ccccc12,-11%,-4%,2%,?,-19%,-10%
CC(=O)Nc1ccc(NC(=O)CC2Nc3cccc4cccc(c34)NC2=O)cc1 (stereo not given),-3%,?,?,9%,-5%,-6%
C=Cc1ccc(Cn2c(=O)n(-c3cccc(Cl)c3)c(=O)c3c4c(sc32)CN(C(C)=O)CC4)cc1,/,-12%,7%,-32%,-14%,2%
CC(C)CNC(=O)Nc1cc(C(=O)NCc2ccc(C(C)C)cc2)ccc1N1CCCC1,/,-12%,-11%,?,-6%[60.1 µM],-2%
Cc1[nH]n(-c2ccccc2)c(=O)c1C(c1ccccc1[N+](=O)[O-])C(C#N)C#N (stereo not given),-7%,-7%,6%,28%,4%,0%
COc1ccc(-c2nc3n(n2)C(c2ccc(OC)c(OC)c2)C(C(=O)Nc2cccnc2)=C(C)N3)cc1 (stereo not given),/,50µM*,2%,1%,-8%[60.1 µM],17%
O=C(N/N=C/c1ccc([N+](=O)[O-])o1)c1cc2ccccc2o1,-10%,?,?,?,?,-11%
Cc1ccccc1Cc1c(C)nc2c(C(=O)NCc3ccco3)cnn2c1C,-15%,?,?,45µM*,-16%,-18%
C=CCN(CC=C)c1cnn(-c2nc3ccccc3[nH]2)c(=O)c1Cl,-2%,1%,14%,0.22µM*,-1%,0%
CCCN1CNc2c(c(=O)[nH]c(=S)n2CCc2cc(C)cc(C)c2)C1,/,/,-19%,/,-16%,-17%
CCOc1ccc(OCC)c(NC(=O)c2csc3c2CCCC3)c1,/,-13%,-15%,5%,-3%,9%
CCCC1=NN2C(=N)/C(=C\c3ccc(SCc4ccco4)o3)C(=O)N=C2S1,40µM*,3.5µM*,20µM*,13µM*,28µM*,?
